High-throughput results: PubChem BioAssay, National Center for Advancing Translational Sciences (NCATS)
HCV inhibitor: qHTS Assay for Inhibitors of Hepatitis C Virus (HCV); Potency, µM (titrated, usually from 41.8 µM), for inactives: at the highest dose activity change, negative = inhibition, actives largely listed as inhibitors; Huh7.5.1 HCVcc-Cre infection, luciferase reporter, 44 h; actives 3.4% (n = 340,000); further: potency means the concentration at half of the fitted maximal effect; on the % scale 0 is the no-effect control and ±100 the full control effect
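Cells seeded at 1,000/well and cultured 4 h, then compounds added followed by HCVcc-Cre virus (~0.5 moi). After 44 h further culture, luciferase substrate was added, plates held 15 min at room temperature, and luminescence read for 15 sec.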
CHX counter: Cycloheximide Counterscreen for Small Molecule Inhibitors of Shiga Toxin | cell reporter, cycloheximide protein synthesis inhibition counterscreen | max response, % | actives 12% (n = 300,000) | AID 2314, 2010; in the data active means max response mostly above about 13%, no sharp cut-off; inactive means mostly below about 14%; further: read at 38.3 µM for the half of the compounds with a filed dose; 0% is about no effect
Pf growth 96h: Primary qHTS for delayed death inhibitors of the malarial parasite plastid, 96 hour incubation; P. falciparum luciferase reporter growth, 96 h; Potency, µM (top dose mostly 28.7 µM), without a hit: at the top dose activity change, negative = inhibition, usual class: inhibitors; actives 6.9% (n = 320,000); further: potency means the concentration at half of the fitted maximal effect; on the % scale 0 is the no-effect control and ±100 the full control effect
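Erythrocytes infected with luciferase-expressing P. falciparum were dispensed at 2% hematocrit and 0.05% parasitemia (final), then incubated with compounds 96 hours at 37 C in 5% CO2. Luminescence after detection reagent addition reported growth.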
Shiga inhibitor: A qHTS for Small Molecule Inhibitors of Shiga Toxin; Vero cells, Shiga toxin protein synthesis inhibition reporter; inhibition, % at 38.7 µM; actives 9.2% (n = 290,000); in the data active means inhibition mostly above about 28%, no sharp cut-off; inactive means mostly below about 43%; further: 0% is about no effect
Pf growth 48h: Primary qHTS for delayed death inhibitors of the malarial parasite plastid, 48 hour incubation; P. falciparum luciferase growth in erythrocytes, 48 h; Potency, µM (series often up to 28.7 µM), without a hit: at the highest dose activity change, negative = inhibition, hits mostly inhibitors; actives 5.9% (n = 310,000); further: potency means the concentration at half of the fitted maximal effect; on the % scale 0 is the no-effect control and ±100 the full control effect
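Compounds are pin-transferred into medium, infected erythrocytes (2% hematocrit, 0.1% parasitemia final) are added, and plates sit one parasite generation at 37 C in 5% CO2. Detection reagent is then added and luminescence measured.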
HCMV antiviral: qHTS Assay for inhibitors of the human cytomegalovirus (HCMV); activity change, negative = inhibition, % at 57.5 µM; actives 4.5% (n = 410,000); HFF cells, HCMV-luciferase reporter, 72 h; hits give low values; in the data active means activity change below about -60%; inconclusive means no clear call, values can overlap the other calls; inactive means above about -39%; further: on the % scale 0 is the no-effect control and ±100 the full control effect
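Luciferase read-out from HCMV-luciferase-infected HFFs (MOI 1 PFU/cell) 72 h post infection at 37C; compounds added after 16 h cell attachment; activity normalized between buffer-only basal and Salinomycin (10uM) inhibitor controls.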
Starred values were filed as active, the others as inactive; [ ] = remark or other dose. Rows were chosen to be rich in hits. Some 21% of all compounds tested hit in one or more screens of this group. Unless noted, the call rests on the fitted dose curve; in most records, active means well fitted inhibition curve with a large enough effect; inconclusive means small, poorly fitted or top-dose-only effect, or another doubt; inactive means no such curve, though single readings can be large or run the other way.

COc1ccc(Cl)cc1C(=O)C1CCCN(Cc2cnc(N3CCOCC3)s2)C1 (stereo not drawn) was read as HCV inhibitor inconclusive, CHX counter 0, Pf growth 96h 10µM*, Shiga inhibitor -23, Pf growth 48h inconclusive and HCMV antiviral inconclusive.
For COc1ccc(NC(=O)COC(=O)CCC2CCCC2)c(OC)c1 the results were HCV inhibitor 2% and HCMV antiviral inconclusive.
Screening COc1ccc(OC)c(C(C(=O)NC2CCCCC2)N(C(=O)c2snc(C(N)=O)c2N)c2ccccc2OC)c1 (stereo not drawn) returned HCV inhibitor 0%, CHX counter 6, Pf growth 96h 0%, Shiga inhibitor -7, Pf growth 48h 2.6µM* and HCMV antiviral -61*.
CCC(NC(=O)c1cc(COc2cncc(Cl)c2)on1)c1ccncc1 (stereo not drawn) was read as HCV inhibitor inconclusive, CHX counter -3, Pf growth 96h inconclusive, Shiga inhibitor 1, Pf growth 48h 8% and HCMV antiviral inconclusive.
For COc1ccc(C(=O)N2CCN(Cc3ccc4c(c3)OCO4)CC2)cc1[N+](=O)[O-] the results were HCV inhibitor inconclusive, CHX counter 15, Pf growth 96h 1%, Shiga inhibitor -13, Pf growth 48h 14% and HCMV antiviral -83*.
CCN(CC)CCC(=O)Nc1cccc2c1C(=O)c1ccccc1C2=O was read as HCV inhibitor inconclusive, CHX counter 2, Pf growth 96h 10µM*, Shiga inhibitor 6, Pf growth 48h -86% and HCMV antiviral -99*.
`COc1ccc(CC(=O)N2CCN(c3ccccn3)CC2)cc1OC` gave HCV inhibitor 4%, CHX counter -1, Shiga inhibitor 5, Pf growth 48h -11% and HCMV antiviral 3.
`CCc1ccccc1NC(=O)c1cc2nc(-c3ccc(Br)cc3)cc(C(F)(F)F)n2n1` gave HCMV antiviral 12.
Screening CN1CCN(CCCC(=O)c2ccc(C3CCCC3)cc2)CC1 returned HCV inhibitor inconclusive, CHX counter 29*, Pf growth 96h inconclusive, Shiga inhibitor 54*, Pf growth 48h -9% and HCMV antiviral -9.
`COc1ccc(-n2ncc3c(NCc4cccnc4)ncnc32)cc1` gave HCV inhibitor inconclusive, CHX counter 52*, Pf growth 96h 213%, Shiga inhibitor 86* and HCMV antiviral 56.
`Cc1c(CN2CCN(CC(C)C)C(CCO)C2)[nH]c2ccc(Cl)cc12` (stereo not drawn) gave HCV inhibitor -25%, CHX counter -2, Pf growth 96h 41%, Shiga inhibitor 8, Pf growth 48h -16% and HCMV antiviral 17.
Screening Cc1c(C(=O)Nc2nc(-c3ccc(F)cc3)ns2)oc2ccc(Cl)cc12 returned HCMV antiviral 35.
`CNC(=O)c1c2c(nc3ccc(Br)cc13)CCCC2` gave HCV inhibitor 25µM*, CHX counter -2, Pf growth 96h 13%, Shiga inhibitor -15, Pf growth 48h -8% and HCMV antiviral -1.
`O=S(=O)(Nc1ccccc1N1CCOCC1)c1c(F)cc(F)cc1Br` gave HCV inhibitor 0% and HCMV antiviral -21.
Screening CCCNC(=O)c1ccc(COc2cccc3ccccc23)o1 returned HCV inhibitor inconclusive, CHX counter 8, Pf growth 96h inconclusive, Shiga inhibitor 8, Pf growth 48h inconclusive and HCMV antiviral 33.
`COc1ccc(N2CCN(C(=O)c3nc(SC)ncc3Cl)CC2)cc1` gave HCMV antiviral -18.
Screening CCN(CC)c1ccc(NC(=O)CCc2c(C)nc3ncnn3c2C)c(C)c1 returned HCMV antiviral -3.
For CC/C(=N\NC(=O)c1ccccc1)c1c(O)n(C2CCCCC2)c(=O)[nH]c1=O the results were HCV inhibitor 12%, CHX counter 34*, Pf growth 96h -8%, Shiga inhibitor 51*, Pf growth 48h 15% and HCMV antiviral 14.
For COc1cc(OC)cc(C(=O)N(Cc2cc3cc(C)ccc3[nH]c2=O)C(C)C)c1 the results were HCV inhibitor -26%, CHX counter 1, Pf growth 96h inconclusive, Shiga inhibitor 1, Pf growth 48h inconclusive and HCMV antiviral -19.
`COC(=O)C1=C(c2ccc3ccccc3c2)C[C@@H]2CC[C@H]1N2C(=O)N1CCC(C)CC1` gave HCV inhibitor inconclusive, Pf growth 96h inconclusive and Pf growth 48h 9.3µM*.
For Cn1c(CNc2cccc(Cl)c2)nnc1SCC(=O)OC1CCCCC1 the results were HCV inhibitor 3%, CHX counter -1, Shiga inhibitor 16, Pf growth 48h 0% and HCMV antiviral -80*.
Screening C[C@@H](C(=O)Nc1ccc2ccccc2c1)[C@H]1C[C@]1(C)[C@H](NS(=O)(=O)c1ccc(-c2ccccc2)cc1)c1ccccc1 returned HCV inhibitor 22%[8.37 µM], CHX counter 8, Pf growth 96h 8.3µM*, Shiga inhibitor 7, Pf growth 48h 12µM* and HCMV antiviral -15.
CCCn1c(CCC(=O)Nc2cc(Cl)c(OC)cc2OC)nc2cccnc21 was read as HCMV antiviral -19.
